# Calls of active or inactive are those of the source. Calls come from the whole dose curve; as a rule, active = well fitted curve in the direction sought with a large enough effect in the repeat runs; inconclusive = weak or mixed curves; inactive = flat fitted curve, though single readings scatter.
# Assay: qHTS assay to test for compound auto fluorescence at 590 nm (red) in HepG2 cells (AID 720674)
# Conditions: HepG2 autofluorescence, red 540/590 nm, 1 h; series mostly up to 91.3 µM
# Description: U.S. Tox21 Program National Center for Advancing Translational Sciences [NCATS] NIH Chemical Genomics Center [NCGC] U.S. Environmental Protection Agency [EPA] National Institutes of Environmental Health Sciences [NIEHS] National Toxicology Program [NTP] U.S. Food and Drug Administration [FDA] Tox21 Assay Overview: Compound auto fluorescence often interferes with screening of the compound library against various biological targets and signaling pathways. Some of these compounds may have fluorophoric properties. Such properties may interfere with the assay outputs resulting in false positives and/or negatives. To decrease such complications and ensure the compound activities are relevant in terms of biological response, the Tox21 10K compound library was screened for auto fluorescence. From the fluorophores used as reporter signals in our screening assays, the auto fluorescence equivalencies of compounds against three fluorophores have been evaluated: Triamterene, Fluorescein and Rose Bengal sodium for blue, green and red fluorescence, respectively. The fluorescence intensities were measured using Excitation/Emission wavelengths at 405/460nm, 485/535nm and 540/590nm for blue, green and red labels, respectively. This assay includes the red fluorescence data.
# Tox21 Assay Protocol Summary: 2,000 HepG2 cells in 5 uL of culture medium (MEM containing 10% FBS) per well were dispensed into black wall/clear bottom 1536-well plates using a Multidrop Combi Dispenser (ThermoFisher Scientific, Waltham, MA). The assay plates were incubated overnight at 37 C to allow cell attachment to the well bottom, followed by the transfer of 23 nL compound or DMSO vehicle by a pintool work station (Kalypsys , San Diego, CA). After the assay plates were incubated for 1 hr at 37 C and 5% CO2, fluorescence intensities in the assay plates were measured by an Envision (PerkinElmer, Shelton, CT) plate reader using three labels for measuring blue, green and red fluorescence at […] 460, 535 and 590 nm respectively.
# % is set by controls: 0 for no effect and ±100 for the full control effect.
Structure (SMILES),outcome,"fluorescence, relative to Rose Bengal"
CCCCC(=O)O[C@]1(C(=O)CO)[C@@H](C)C[C@H]2[C@@H]3CCC4=CC(=O)C=C[C@]4(C)[C@@]3(F)[C@@H](O)C[C@@]21C,inactive,–
COCc1c(C(C)C)nc(C(C)C)c(/C=C/[C@@H](O)C[C@@H](O)CC(=O)O)c1-c1ccc(F)cc1,inactive,–
C=C(C)C(=O)OCCOC(=O)CC(C)=O,inactive,–
C[N+](C)(C)CCOC(N)=O,inactive,–
CN1C(=O)CC(C)(c2ccccc2)C1=O (stereo not given),inactive,–
CO[C@H]1O[C@H](CO)[C@@H](O)[C@H](O)[C@H]1O,inactive,–
CCCCCCCCCCCC[N+](C)(C)CC(=O)[O-],inactive,–
CCCCCCCC/C=C\CCCCCCCC(=O)OC,inactive,–
Cc1nc2ccccc2s1,inactive,–
CCCCCC=CCC=CCCCCCCCC(=O)OCC,inactive,–
COc1cc2[nH]c(=O)[nH]c(=O)c2cc1OC,–,0.0405% [at 18.6 µM] (inactive)
CC(C)(C)C(=O)O,inactive,–
COC(=O)Nc1nc2ccc(C(=O)c3cccs3)cc2[nH]1,inactive,–
CO[C@@]12[C@H](COC(N)=O)C3=C(C(=O)C(C)=C(N)C3=O)N1C[C@@H]1N[C@@H]12,inactive,–
CC(CCc1ccc2c(c1)OCO2)NN (stereo not given),inactive,–
CCCOC(=O)c1ccc(C(=O)OCCC)nc1,inactive,–
C/C=C(\C)C(=O)OCCC(C)CCC=C(C)C (stereo not given),inactive,–
O=C(CCCN1CCC(O)(c2ccc(Br)cc2)CC1)c1ccc(F)cc1,–,0.666% [at 18.6 µM] (inactive)
CCCC(=O)O[C@]1(C(=O)COC(=O)CC)CC[C@H]2[C@@H]3CCC4=CC(=O)CC[C@]4(C)[C@H]3[C@@H](O)C[C@@]21C,inactive,–
CCCCN(CCCC)CCCOC(=O)c1ccc(N)cc1,–,-0.556% [at 18.6 µM] (inactive)

Structure (SMILES),outcome,"fluorescence, relative to Rose Bengal"
Fc1c(F)c(F)c(Br)c(F)c1F,inactive,–
CCn1nc(C)c2c1C(=O)NCC(c1ccc(O)cc1)=N2,inactive,–
CN1CCCN=C1/C=C/c1cccs1,inactive,–
NC(=O)N(O)[C@@H]1C=C[C@H](Oc2cccc(Oc3ccc(F)cc3)c2)C1,inactive,–
CC(C)CCCCCOC(=O)CCCCC(=O)OCCCCCC(C)C,inactive,–
CC(C)CCCC(=O)O,inactive,–
COc1cc2c(cc1OC)-c1cc(=Nc3c(C)cc(C)cc3C)n(C)c(=O)n1CC2,inactive,–
O=C(Nc1ccccc1)Nc1ccccc1,inactive,–
Nc1ccc(S(=O)(=O)O)cc1,inactive,–
CC(C)(C)C(=O)C(Oc1ccc(Cl)cc1)n1ccnc1 (stereo not given),inactive,–
CCOC(=O)c1ccccc1OC,inactive,–
O=C(O)Cc1ccc(-c2ccccc2)cc1,–,0.37% [at 18.6 µM] (inactive)
CCC(C(=O)OCCOCCN(CC)CC)c1ccccc1 (stereo not given),inactive,–
O=C1OCCN1/N=C/c1ccc([N+](=O)[O-])o1,inactive,–
CC(=O)OCC(=O)[C@@]12OC(C)(C)O[C@@H]1C[C@H]1[C@@H]3C[C@H](F)C4=CC(=O)C=C[C@]4(C)[C@@]3(F)[C@@H](O)C[C@@]12C,–,0.821% [at 18.6 µM] (inactive)
Cc1nccn1-c1ccc(Sc2cccc(C3(C(N)=O)CCOCC3)c2)cc1,inactive,–
CCCOc1ccc(S(=O)(=O)N2CCN(CC)CC2)cc1-c1nc2c(CC)n(Cc3ccccn3)nc2c(=O)[nH]1,inactive,–
Cc1cc(O)c2c(O)c3c(O)cccc3cc2c1,inactive,–
CCOC(=O)CC(=O)C(=O)OCC,inactive,–
Oc1cc(O)c(Cl)cc1Cl,inactive,–
